Data from PubChem BioAssay AID434970 (Sanford-Burnham Center for Chemical Genomics, 2010).
In all, about 11,000 compounds went through this assay and about 310 (2.8%) were called active. Cut-off read from the data, not from the text of the source: active = activity change below about -85%; inactive = the rest. Shown is part of a subset that was picked to be rich in actives.

What follows are molecules tested on intestinal alkaline phosphatase [Mus musculus] (assay: mouse intestinal phosphatase enzyme activation – biochemical, luminescence, single concentration, confirmation (AID 434970)). Details: purified mouse IAP, CDP-Star luminescence, 30 min, at 10 µM; activation factor: measured here: IAP activation factor, stronger effect = higher value; activity change, negative = activation: stronger effect = lower value.

SMILES | activation factor | activity change, negative = activation
CN(C)S(=O)(=O)Oc1cccc(C(=O)Nc2ccc(Cl)cc2)c1 | 0.992 | 0.85% (inactive)
C#CCOCCOCCOCCNc1nc(N2CCN(C(=O)CCCCCCCCCCNC(=O)[C@H]([C@@H](C)CC)n3cc(CCCCCN)nn3)CC2)nc(N2CCN(C(=O)CCCCCCCCCCNC(=O)[C@H](CO)n3cc(CCCCCN)nn3)CC2)n1 | 2.51 | -151% (active)
COc1ccc(CNC(=O)C[C@H]2C[C@H](C(=O)N3CCOCC3)[C@@]3(CCC4CCCC4)c4[nH]c5cc(CCC(=O)N(C)C)ccc5c4CCN3C2=O)cc1OC | 1.07 | -6.85% (inactive)
CCSc1cc(C2C(C(=O)OC)=C(C)NC3=C2C(=O)CCC3)c(C)o1 (configuration not stated) | 0.954 | 4.65% (inactive)
CCN(CC)CCNC(=O)C1c2ccccc2C(=O)N(CCOC)C1c1ccc(F)cc1 (configuration not stated) | 0.972 | 2.85% (inactive)
CC(NC(=O)CCSc1nc(-c2ccc3c(c2)OCO3)cc(C(F)(F)F)n1)c1ccccc1 (configuration not stated) | 0.978 | 2.2% (inactive)
COc1ccccc1CNC(=O)C1(NC(=O)Nc2ccc(C)cc2)CCCCC1 | 3.44 | -244% (active)
COc1ccccc1NS(=O)(=O)c1ccc(C)c(C(N)=O)c1 | 0.925 | 7.5% (inactive)
COc1ccc(CN2C3CCCC2CC(NC(=O)Nc2cccc(C)c2)C3)cc1 (configuration not stated) | 10.5 | -954% (active)
O=C(CC1CCCC1)Nc1nnc(C2CC2)s1 | 0.933 | 6.65% (inactive)
FC(F)Sc1ccc(NC(=S)NCC2CCCCC2)cc1 | 1.45 | -44.6% (inactive)
OCCCN1c2ccccc2Nc2nnc(-c3ccccc3)cc21 | 3.08 | -208% (active)
Cc1cccc(C2=NN(c3ccc(Br)cc3)[C@@H](C(=O)N3CCOC3=O)[C@@H]2C)c1 | 0.974 | 2.65% (inactive)
COc1ccc(C(=O)OC(C(=O)c2ccccc2)c2ccccc2)cc1 (configuration not stated) | 0.982 | 1.8% (inactive)
O=C(CSc1nnc(Cn2nnc3ccccc32)o1)Nc1ccc(Cl)cc1 | 0.985 | 1.5% (inactive)
COc1ccc(N2CCN(CCCNC(=O)Nc3ccccc3)CC2)cc1 | 1.16 | -16.2% (inactive)
COc1ccccc1[C@H]1C(c2ccc(F)cc2)=NN(c2ccccc2)[C@@H]1CO | 1.49 | -48.9% (inactive)
CCCNC(=O)c1ccc(SC)cc1OC | 0.92 | 8% (inactive)
NC(=O)C1CCN(c2ncnc3c(-c4ccccc4)nsc23)CC1 | 0.947 | 5.35% (inactive)
Cc1ccc(S(=O)(=O)N(C)C[C@@H]2Oc3ccc(NC(=O)Nc4cccc5ccccc45)cc3C(=O)N([C@H](C)CO)C[C@H]2C)cc1 | 2.13 | -113% (active)
O=C(O)[C@H]1CC=C[C@H]2CCN(Cc3ccc(Cl)c(Cl)c3)C(=O)[C@@H]12 | 1.05 | -5.25% (inactive)

SMILES | activation factor | activity change, negative = activation
O=C(Nc1cccc(F)c1)N1CCN(C/C=C/c2ccccc2)CC1 | 0.988 | 1.15% (inactive)
Cc1ccc(C)c(S(=O)(=O)N2CCN(CC(=O)NC(=O)NCc3ccccc3)CC2)c1 | 0.972 | 2.8% (inactive)
COC(=O)[C@H](CCSC)NC(=O)Cn1cnc(C(=O)Nc2ccc(C)c(C)c2)n1 | 0.956 | 4.35% (inactive)
COc1ccc(C2CC(c3ccccc3)n3nnnc3N2)cc1 (configuration not stated) | 1.15 | -14.9% (inactive)
CCOc1ccc(NC(=O)Nc2ccc3c(c2)N(C)C(=O)CS3)cc1 | 1.29 | -29.2% (inactive)
CCN(CC)S(=O)(=O)c1ccc(NC(=O)Nc2cccc(C(F)(F)F)c2)cc1 | 2.03 | -103% (active)
C#CCOCCOCCOCCNc1nc(N2CCN(C(=O)CCCCCCCCCCNC(=O)[C@H]([C@@H](C)CC)n3cc(CCCCCN)nn3)CC2)nc(N2CCN(C(=O)CCCCCCCCCCNC(=O)[C@H]([C@@H](C)CC)n3cc(CCCCN=C(N)N)nn3)CC2)n1 | 15.6 | -1460% (active)
C/C(=N\NC(=O)c1nn(C)cc1Br)c1cccc(NC(=O)C2CCCC2)c1 | 1.03 | -3.45% (inactive)
O=C(Nc1ccccc1)Nc1cccc2ccccc12 | 1.79 | -78.8% (inactive)
OC[C@@H]1[C@@H](c2ccccc2)C(c2ccccc2)=NN1c1ccccc1 | 2.15 | -115% (active)
CC(C)=CCC/C(C)=C/CNC(=O)C[C@H]1C[C@H](C(=O)N(C(C)C)C(C)C)[C@@]2(C)c3[nH]c4ccc(Cl)cc4c3CCN2C1=O | 1.25 | -25.1% (inactive)
COc1ccc(NC(=O)Nc2ccc3c(c2)C(=O)N([C@H](C)CO)C[C@H](C)[C@@H](CN(C)C(=O)NC2CCCCC2)O3)cc1 | 1.64 | -64% (inactive)
CCOc1ccc(-c2nnc(-c3cccnc3)o2)cc1OCC | 0.916 | 8.35% (inactive)
Cc1cc(C)c2nc(C(F)(F)F)nc(NCCCN3CCCC3=O)c2c1 | 0.947 | 5.35% (inactive)
Cc1cnc(NC(=O)c2ccco2)s1 | 0.954 | 4.55% (inactive)
COc1cccc(C(C)NC(=O)Nc2cccc(C(F)(F)F)c2)c1 (configuration not stated) | 3.84 | -284% (active)
Cc1ccc(S(=O)(=O)NNC(=O)C2CCN(Cc3ccccc3)CC2)cc1 | 0.94 | 6% (inactive)
COc1cc(=O)n(C)c2cc(N(C)C)ccc12 | 0.917 | 8.35% (inactive)
CC(C)c1ccc(NC(=O)C(c2ccccc2)N2CC(=O)Nc3ccccc32)cc1 (configuration not stated) | 1.24 | -23.8% (inactive)
CCCN1C2CCCC1CC(NC(=O)c1cc(OC)c(OC)c(OC)c1)C2 (configuration not stated) | 0.893 | 10.7% (inactive)
